PGK inhibitor: blocks T. brucei phosphoglycerate kinase; P07378; PGK/GAPDH coupled, Kinase-Glo luminescence, 60 min; Potency, µM (series often up to 57.5 µM), without a hit: at the highest dose activity change, negative = inhibition, hits mostly inhibitors; 380,000 compounds, 0.043% hits; AID 602233; note: potency is the fitted concentration of half-maximal effect; nearly all actives have a fitted effect of over 60% in size
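Recombinant glycosomal PGK reaction used 1,3-bisphosphoglycerate generated in-well by GAPDH (100nM final) in 100mM TEA pH 7.6, 5mM MgCl2, 0.01% Tween-20. After 60 minutes at room temperature, ATP was read by Kinase-Glo Plus luminescence end-point.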
PI5P4Ka inh: inhibitors of human PI5P4K alpha | P48426 | PI5P4Kalpha enzyme, ADP-Glo luminescence, 60 min; stronger effect = lower value | max response, % | 330,000 compounds, 1.2% hits; active = max response of -50% or lower; inconclusive = between -30% and -50%; inactive = -30% or higher; note: value at the top dose of about 77 µM
Target sequence (P48426 whole entry, looked up): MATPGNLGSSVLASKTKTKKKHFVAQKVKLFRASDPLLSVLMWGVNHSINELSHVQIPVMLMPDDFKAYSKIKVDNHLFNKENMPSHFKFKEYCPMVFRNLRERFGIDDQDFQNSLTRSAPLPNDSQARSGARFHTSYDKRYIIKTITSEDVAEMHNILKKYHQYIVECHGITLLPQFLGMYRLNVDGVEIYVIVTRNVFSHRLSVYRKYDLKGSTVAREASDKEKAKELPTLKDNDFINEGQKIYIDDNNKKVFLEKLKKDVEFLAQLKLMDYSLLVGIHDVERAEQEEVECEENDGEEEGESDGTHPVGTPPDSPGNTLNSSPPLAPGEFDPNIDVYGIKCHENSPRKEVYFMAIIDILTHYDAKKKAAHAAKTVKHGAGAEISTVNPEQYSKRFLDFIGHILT
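Reactions run in 0.038 M HEPES pH 7.4, 0.28 mM EGTA, 0.1% CHAPS and 5% DMSO, with PI5P4Kalpha, substrate, compound and 5 microM ATP final, one hour at room temperature. Readout is ADP-Glo luminescence.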
Pin1 inh: human Pin1 inhibition; Pin1 FP peptide displacement, HiFluor488, 10 min; Potency, µM (top dose mostly 115 µM), inactives show top-dose activity, negative = inhibition, actives largely listed as inhibitors; Q13526; 390,000 compounds, 0.009% hits; active = well fitted inhibition curve with a large enough effect in the polarisation, with a control signal flat, not every such curve was filed as active; inconclusive = small, poorly fitted or top-dose-only effect, or effect the other way, or a change in a side signal; inactive = no such curve, though single readings can be large or run the other way; the % refers to the polarisation; note: potency is the fitted concentration of half-maximal effect
PI4K2A inh: inhibitors of human PI4K2A | AID 1346378 | purified PI4K2A, ADP-Glo luminescence, 1 h; stronger effect = lower value | activity change, negative = inhibition, % at 76.9 µM | 420,000 compounds, 0.13% hits | Q9BTU6; in the data active = activity change below about -50%; inconclusive = mostly about -30% to -49%;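 note: -100% = wells without enzyme as full effect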
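PI4K2A activity was measured by ADP-Glo luminescence: enzyme (4 ug/mL stock) and phosphatidylinositol (1.2 mM stock) in Tris pH 7.5/MgCl2/EGTA/Triton X-100 buffer were reacted with ATP (300 microM stock) for one hour at ambient temperature.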
Tb PFK block: inhibitors of T. brucei phosphofructokinase; 330,000 compounds, 0.17% hits; Potency, µM (doses to about 57.5 µM), for the others: top-dose activity, negative = inhibition, usual class: inhibitors; O15648; T. brucei PFK, ADP-Glo luminescence;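 note: potency is the fitted concentration of half-maximal effect; 0% = uninhibited 1x PFK enzyme wells and -100% = no-enzyme wells; nearly all actives have a fitted effect of over 60% in size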
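Compounds were pin-transferred as a titration series up to 57 uM into substrate buffer (0.5 mM F6P, 0.1 mM ATP, pH 8.0), then 1.25 nM PFK was added and reactions ran 45 min before ADP-Glo detection.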
The depositor's hits bear a star. Shown is part of a subset that was picked to be rich in hits. Unless noted, calls come from the whole dose curve; as a rule, active = well fitted curve in the direction sought with a large enough effect; inconclusive = small, poorly fitted or top-dose-only effect, or another doubt; inactive = no such curve, though single readings can be large; an effect the other way counts as inactive or inconclusive. Unless noted, % is set by controls: 0 for no effect and ±100 for the full control effect.

`COC(=O)[C@@]1(C(C)C)N=C(c2cc(OC)c(OC)c(OC)c2)[C@]2(O1)C(=O)N(Cc1cn(Cc3ccccc3)nn1)c1ccc(F)cc12` gave PI4K2A inh -15.
COCCNC(=O)Cn1cc(/C=N/NC(=O)c2ccc(Oc3ccc(O)cc3)cc2)c2ccccc21 was read as PGK inhibitor 0%, PI5P4Ka inh -107*, Pin1 inh -2%, PI4K2A inh -6 and Tb PFK block 3%.
NC(=O)c1c(NC(=O)CSc2nnc(-c3ccco3)n2-c2ccccc2)sc2c1CCC2 was read as PGK inhibitor -15%, PI5P4Ka inh -65*, Pin1 inh inconclusive, PI4K2A inh -15 and Tb PFK block inconclusive.
`COc1cccc(/C=N/Nc2ncnc(Cl)c2N)c1O` gave PGK inhibitor 3%, PI5P4Ka inh -16, Pin1 inh 2%, PI4K2A inh -5 and Tb PFK block 17%.
CCCCn1c(=O)[nH]c(=O)c2c1nc(Cn1ncc(Cl)c(Cl)c1=O)n2CCC was read as PGK inhibitor 0%, PI5P4Ka inh -52*, Pin1 inh inconclusive, PI4K2A inh -16 and Tb PFK block -1%.
CC(C)c1cc2c(c(O)c1O)[C@@]13CCCC(C)(C)C1CC2OC3=O (stereo partly drawn) was read as PGK inhibitor -1%, PI5P4Ka inh -75*, Pin1 inh -2%, PI4K2A inh -1 and Tb PFK block 16%.
Screening COCCn1c(SCC(=O)Nc2ccccc2OC)nc2c(oc3ccccc32)c1=O returned PGK inhibitor 0%, PI5P4Ka inh 0, Pin1 inh 19%, PI4K2A inh 4 and Tb PFK block 0%.
Screening Cc1ccc(C(=O)O/N=C(\N)c2ccccn2)cc1 returned PGK inhibitor 25µM*, PI5P4Ka inh -55*, Pin1 inh -4%, PI4K2A inh -86* and Tb PFK block inconclusive.
For CCc1c(C)nc(N2CCN(c3ccc(F)cc3)CC2)[nH]c1=O the results were PGK inhibitor -2%, PI5P4Ka inh -1, Pin1 inh 2%, PI4K2A inh -1 and Tb PFK block 0%.
For O=C(O)c1cc2cccc(S(=O)(=O)N3CCOCC3)c2cc1O the results were PGK inhibitor 3%, PI5P4Ka inh -73*, Pin1 inh 0%, PI4K2A inh 1 and Tb PFK block 2%.
Screening CC(=O)c1ccc(NCCCN2CCC(C(O)(c3ccccc3)c3ccccc3)CC2)cc1 returned PI4K2A inh -8.
Screening Cc1cccc(C(=O)O/N=C(\N)c2ccccn2)c1 returned PGK inhibitor inconclusive, PI5P4Ka inh inconclusive, Pin1 inh -3%, PI4K2A inh inconclusive and Tb PFK block -21%.
N#CC1=C2SCN(Cc3ccco3)CN2C(=O)CC1c1ccc(Cl)cc1 (stereo not drawn) was read as PGK inhibitor -13%, PI5P4Ka inh inconclusive, Pin1 inh 1%, PI4K2A inh -7 and Tb PFK block -7%.
O=c1[nH]c(/C=C\c2cccc(Cl)c2)nc(O)c1[N+](=O)[O-] was read as PGK inhibitor -6%, PI5P4Ka inh inconclusive, PI4K2A inh -5 and Tb PFK block -1%.
CCOC1=C/C(=C/c2c(N)n3nc(CC(=O)N4CCCC4)sc3nc2=O)C=CC1=O was read as PGK inhibitor -3%, PI5P4Ka inh -55*, Pin1 inh inconclusive, PI4K2A inh 2 and Tb PFK block 2%.
`N#CC1=C2SCN(Cc3ccccc3)CN2C(=O)CC1c1ccc2c(c1)OCO2` (stereo not drawn) gave PGK inhibitor -1%, PI5P4Ka inh -58*, Pin1 inh -7%, PI4K2A inh -8 and Tb PFK block -17%.
`Cc1c(CC(=O)N2CCN(C(=O)C3COc4ccccc4O3)CC2)c(=O)oc2cc(O)c(Cl)cc12` (stereo not drawn) gave PGK inhibitor 5%, PI5P4Ka inh -51*, Pin1 inh 6%, PI4K2A inh 2 and Tb PFK block 3%.
`O=C(/C=C/c1ccc([N+](=O)[O-])cc1)NC1CC2CCC1C2` (stereo not drawn) gave PGK inhibitor -8%, PI5P4Ka inh -52*, Pin1 inh -8%, PI4K2A inh -6 and Tb PFK block 5%.
Screening Oc1c(Br)cc(Br)cc1/C=N/c1nc2c(s1)CCCC2 returned PGK inhibitor -12%, PI5P4Ka inh -54*, Pin1 inh inconclusive and PI4K2A inh -6.
For Cc1nnc(SCC(=O)N/N=C/c2cc(Cl)c(O)c(Cl)c2)s1 the results were PGK inhibitor -5%, PI5P4Ka inh -79*, Pin1 inh 1%, PI4K2A inh 4 and Tb PFK block 6%.
`COc1ccc2c(C)c(CC(=O)N3CCN(C(=O)C4COc5ccccc5O4)CC3)c(=O)oc2c1C` (stereo not drawn) gave PGK inhibitor -3%, PI5P4Ka inh -11, Pin1 inh 17%, PI4K2A inh 7 and Tb PFK block 1%.
